Experimental data reported in the supplement of paper PMC6853941.
Values without a mark were called inactive.

Test system: MCF10A
Assay: perturbation Mahalanobis distance of morphological profile vs DMSO controls (Mahalanobis distance (SD units)); higher = stronger morphological change, active = 7 or more
Details: screen batch: Batch2_Mahalanobis_Distance; 72 h
Protocol: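 MCF10A cells were seeded onto drugs dispensed acoustically into 384-well plates, using one dose per drug chosen from its human peak plasma concentration, and incubated for 72 h at 37 °C. Cells were stained for DNA, tubulin and mitochondria and imaged; 78 CellProfiler features were extracted, plate-normalised and compared with DMSO wells.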

| SMILES | perturbation Mahalanobis distance |
| --- | --- |
| CC(C)N=C(N)/N=C(\N)Nc1ccc(Cl)cc1 [Proguanil] (3 µM) | 3.24 |
| C[C@H]1O[C@@H](O[C@H]2[C@@H](O)C[C@H](O[C@H]3[C@@H](O)C[C@H](O[C@H]4CC[C@@]5(C)[C@H](CC[C@@H]6[C@@H]5CC[C@]5(C)[C@@H](C7=CC(=O)OC7)CC[C@]65O)C4)O[C@@H]3C)O[C@@H]2C)C[C@H](O)[C@@H]1O [Digitoxin] (0.16 µM) | 17.9 (active) |
| COc1cc2ncnc(Nc3ccc(F)c(Cl)c3)c2cc1OCCCN1CCOCC1 [Gefitinib] (34.7 µM) | 3.28 |
| CCC(C)n1ncn(-c2ccc(N3CCN(c4ccc(OC[C@H]5CO[C@](Cn6cncn6)(c6ccc(Cl)cc6Cl)O5)cc4)CC3)cc2)c1=O (some centres not stated) [Itraconazole] (14.2 µM) | 2.7 |
| CCN(CC)C(=S)S [Sodium Diethyldithiocarbamate Trihydrate] (10 µM) | 3.24 |
| CC/C(=C(\c1ccc(O)cc1)c1ccc(OCCNC)cc1)c1ccccc1 [Endoxifen] (6.75 µM) | 7.34 (active) |
| N[C@@H](CC(=O)N1CCn2c(nnc2C(F)(F)F)C1)Cc1cc(F)c(F)cc1F [Sitagliptin] (4.8 µM) | 2.49 |
| CO[C@H]1O[C@@H]2O[C@@]3(C)CC[C@H]4[C@H](C)CC[C@@H]([C@H]1C)[C@@]24OO3 [Artemether] (3.9 µM) | 2.48 |
| O=c1ncnc2[nH][nH]cc1-2 [Allopurinol] (139.6 µM) | 2.89 |
| O=C1CCc2ccc(OCCCCN3CCN(c4cccc(Cl)c4Cl)CC3)cc2N1 [Aripiprazole] (3.3 µM) | 2.92 |
| CO[C@@H]1[C@@H](OC(N)=O)[C@@H](O)[C@H](Oc2ccc3c(=O)c(NC(=O)c4ccc(O)c(CC=C(C)C)c4)c(O)oc3c2C)OC1(C)C [Novobiocin] (90.8 µM) | 6.6 |
| CC(=O)O[C@@]12CO[C@@H]1C[C@H](O)[C@@]1(C)C(=O)[C@H](O)C3=C(C)[C@@H](OC(=O)[C@H](O)[C@@H](NC(=O)OC(C)(C)C)c4ccccc4)C[C@@](O)([C@@H](OC(=O)c4ccccc4)[C@H]21)C3(C)C [Docetaxel] (22.7 µM) | 2.26 |
| OCCN1C[C@H](O)[C@@H](O)[C@H](O)[C@H]1CO [Miglitol] (45.4 µM) | 2.1 |
| C#C[C@]1(O)CC[C@H]2[C@@H]3CCc4cc(O)ccc4[C@H]3CC[C@@]21C [Ethinyl Estradiol] (23 µM) | 3.63 |
| CN[C@H]1CC[C@@H](c2ccc(Cl)c(Cl)c2)c2ccccc21 [Sertraline] (3.3 µM) | 4.31 |
| CCN(CCO)CCCC(C)Nc1ccnc2cc(Cl)ccc12 (configuration not stated) [Hydroxychloroquine] (1.5 µM) | 2.9 |
| COc1ccc(C[C@@H]2c3cc(OC)c(OC)cc3CC[N@+]2(C)CCC(=O)OCCCCCOC(=O)CC[N@@+]2(C)CCc3cc(OC)c(OC)cc3[C@H]2Cc2ccc(OC)c(OC)c2)cc1OC [Cisatracurium Besylate] (18.1 µM) | 4.5 |
| O=C1CC2(CCCC2)C(O)C(=O)N1CCCCN1CCN(c2ncccn2)CC1 (configuration not stated) [6-Hydroxybuspirone] (0.05 µM) | 3.29 |
| CN(C)c1nc(N(C)C)nc(N(C)C)n1 [Altretamine] (98.9 µM) | 3.12 |

| SMILES | perturbation Mahalanobis distance |
| --- | --- |
| C#CCN(C)Cc1ccccc1 [Pargyline] (1.9 µM) | 3.63 |
| CCc1c2c(nc3ccc(OC(=O)N4CCC(N5CCCCC5)CC4)cc13)-c1cc3c(c(=O)n1C2)COC(=O)[C@]3(O)CC [Irinotecan] (16.8 µM) | 16.6 (active) |
| NS(=O)(=O)c1cc(Cl)c(Cl)c(S(N)(=O)=O)c1 [Dichlorphenamide] (214.8 µM) | 4.41 |
| NC(=O)NO [Hydroxyurea] (650 µM) | 15.4 (active) |
| O=C(C1CCCCC1)N1CC(=O)N2CCc3ccccc3C2C1 (configuration not stated) [Praziquantel] (3.2 µM) | 3.64 |
| N#C[C@@H]1C[C@@H]2C[C@@H]2N1C(=O)[C@@H](N)C12CC3CC(CC(O)(C3)C1)C2 [Saxagliptin] (0.38 µM) | 3.33 |
| Cc1oncc1C(=O)Nc1ccc(C(F)(F)F)cc1 [Leflunomide] (333.1 µM) | 2.68 |
| Nc1nc(NC2CC2)c2ncn(C3C=C[C@H](CO)C3)c2n1 (some centres not stated) [Abacavir] (74.4 µM) | 2.47 |
| CNCCCC12CCC(c3ccccc31)c1ccccc12 [Maprotiline] (10.8 µM) | 6.41 |
| CCCCc1oc2ccc(NS(C)(=O)=O)cc2c1C(=O)c1ccc(OCCCN(CCCC)CCCC)cc1 [Dronedarone] (1.3 µM) | 2.07 |
| CN1C(CCl)Nc2cc(Cl)c(S(N)(=O)=O)cc2S1(=O)=O (configuration not stated) [Methyclothiazide] (0.5 µM) | 2.45 |
| CC(=O)Nc1nnc(S(N)(=O)=O)s1 [Acetazolamide] (90 µM) | 2.44 |
| Cc1nc(-c2ccc(OCC(C)C)c(C#N)c2)sc1C(=O)O [Febuxostat] (178 µM) | 3.22 |
| O=C(Nc1ncc([N+](=O)[O-])s1)c1ccccc1O [Tizoxanide] (48.8 µM) | 3 |
| CCN(CC)CCCC(C)Nc1ccnc2cc(Cl)ccc12 (configuration not stated) [Chloroquine] (4.7 µM) | 2.82 |
| NC(N)=NC(=O)c1nc(Cl)c(N)nc1N [Amiloride] (1.1 µM) | 3.78 |
| Cc1cc(C)cc(OCC2CNC(=O)O2)c1 (configuration not stated) [Metaxalone] (38.4 µM) | 4.58 |
| CC(C)(Oc1ccc(Cl)cc1)C(=O)O [Clofibric Acid] (368 µM) | 2.64 |
